Reference: PubChem BioAssay (EPA / NIEHS)
Calls of active or inactive are those of the source. How the source made its calls: active means hit-call score of the fitted dose curve at least 0.9, where 1 is the maximum; inactive means score below 0.9.

system: TTR (gene 7276); experiment: CCTE_GLTED_hTTR_0.125uM: CCTE's human Transthyretin (hTTR) Inhibition Assay, with 0.125uM TTR, Great Lakes Toxicology and Ecology Division (GLTED) Lab (AID 2284431);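 further: hits lower the fluorescence signal relative to DMSO baseline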
Procedure, shortened: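 Cell-free displacement of ANSA probe from 0.125uM TTR after 2 h incubation with chemical. Fluorescence read at 380 nm excitation/475 nm emission; loss of signal relative to DMSO indicates T4-site displacement.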

Row | Compound | AC50
1 | O=S(=O)(O)c1ccc(N=Nc2c(O)ccc3ccccc23)cc1 | 0.258 µM (active)
2 | CC(C)(c1ccccc1)c1ccc(Nc2ccc(C(C)(C)c3ccccc3)cc2)cc1 | 20.2 µM (active)
3 | CCCCCCCOC(=O)c1ccc(O)cc1 | 1.42 µM (active)
4 | CCCCCC[C@@H](O)C/C=C\CCCCCCCC(=O)OCC(O)CO (stereo partly specified) | 13.5 µM (active)
5 | CC1=NN(c2ccc(S(=O)(=O)O)cc2)C(=O)C1N=Nc1ccccc1 (stereo unspecified) | 5.69 µM (active)
6 | O=C(Oc1ccccc1)c1ccccc1O | 4.91 µM (active)
7 | CCCCCCCCCCCC(=O)N(C)CC(=O)O | 21.4 µM (active)
8 | CCCCCCCCCCCCc1ccc(O)cc1 | 1.62 µM (active)
9 | CCCCCCOc1ccc(N)cc1 | 21.2 µM (active)
10 | O=C(OCc1ccccc1)c1ccc(O)cc1 | 0.322 µM (active)
11 | Cc1ccc(C)c(OCCCC(C)(C)C(=O)O)c1 | 0.499 µM (active)
12 | O=C(OCCc1ccccc1)c1ccccc1 | 20.9 µM (active)
13 | Oc1ccccc1Cc1ccccc1O | 3.62 µM (active)
14 | COc1ccc(-c2coc3cc(O)cc(O)c3c2=O)cc1 | 0.335 µM (active)
15 | Oc1ccc(-c2ccccc2)c(Cl)c1 | 0.0353 µM (active)
16 | COc1ccc(C(=O)c2ccccc2)c(O)c1 | 6.35 µM (active)
